Here are results for 3 compounds from PubChem BioAssay (NCI).

About 83,000 compounds went through this panel and 20% of them were active in at least one assay; those are over-represented in the sample as a whole.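 48-hour exposure, single concentration, 96-well plates; percent growth endpoint where 0 means no net growth. Active: below 10.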 Unmarked numbers belong to inactive results. The source made the active and inactive calls.

Common to all, as to experiment: NCI-60 one-dose screen, 48 h (100 = growth as untreated, 0 = no growth, -100 = all killed)
The test system of one test is A549/ATCC NSCLC. The conditions noted are these: 10 µM unless noted.
Another test concerns COLO 205 colon. The conditions noted are these: 10 µM.
Another test relates to MALME-3M melanoma. As to conditions: 10 µM unless noted.
In a further test the test system is RXF 393 renal. As to conditions: 10 µM unless noted.
Another test deals with UACC-257 melanoma. As to conditions: 10 µM unless noted.
The next test has as its system HT29 colon. The conditions noted are these: 10 µM unless noted.
The subject of another test is U251 CNS. As to conditions: 10 µM unless noted.
In another test the test system is SK-MEL-2 melanoma. The conditions noted are these: 10 µM unless noted.
In another test the test system is SN12C renal. As to conditions: 10 µM unless noted.
Another test deals with UO-31 renal. The conditions noted are these: 10 µM unless noted.
Another test deals with CAKI-1 renal. As to conditions: 10 µM unless noted.
In a further test the test system is A498 renal. As to conditions: 10 µM unless noted.
The next test has as its system HL-60(TB) leukemia. As to conditions: 10 µM unless noted.
The subject of the next test is OVCAR-8 ovarian. As to conditions: 10 µM unless noted.
The next test relates to OVCAR-4 ovarian. The conditions noted are these: 10 µM unless noted.
The subject of the next test is HS 578T breast. As to conditions: 10 µM unless noted.
In a further test the test system is T-47D breast. The conditions noted are these: 10 µM unless noted.
For a further test, the system named is BT-549 breast. The conditions noted are these: 10 µM.
For the next test, the system named is MDA-MB-435 melanoma. As to conditions: 10 µM unless noted.
In a further test the test system is SK-OV-3 ovarian. The conditions noted are these: 10 µM unless noted.

`Cc1nnc([S-])s1.[Au+].c1ccc([PH+](c2ccccc2)c2ccccc2)cc1`: the growth with A549/ATCC NSCLC was 74.6%; in the test with COLO 205 colon, -31.7% (active); with MALME-3M melanoma, -61.6% (active); in the test with RXF 393 renal it was -84.6% (active); in the test on UACC-257 melanoma it was -12.4% (active); with HT29 colon it was 12%. In addition, the growth in the test with U251 CNS was -59.9% (active); with SK-MEL-2 melanoma, -12.2% (active); in the test on SN12C renal it was 6.71% (active); with UO-31 renal, -3.87% (active); with CAKI-1 renal it was -26.8% (active); with A498 renal it was 25.1%. Further, the growth in the test on HL-60(TB) leukemia was -15.2% (active); in the test with OVCAR-8 ovarian, 15.9%; with OVCAR-4 ovarian, 36.2%; in the test with HS 578T breast it was 30.8%; with T-47D breast, -40.2% (active); in the test with BT-549 breast, 33.9%. Also, in the test on MDA-MB-435 melanoma, the growth is 5.65% (active).

`CC[C@]12C=CCN3CC[C@@]4(c5ccc(OC)cc5N(C)[C@H]4[C@@](O)(C(=O)OC)[C@@H]1OC(=O)CCCN1CCN(CCCC(=O)O[C@@H]4[C@]5(CC)C=CCN6CC[C@@]7(c8ccc(OC)cc8N(C)[C@H]7[C@@]4(O)C(=O)OC)[C@@H]65)CC1)[C@@H]32`: the growth in the test with A549/ATCC NSCLC is -81.4% (active); with COLO 205 colon, -79% (active); in the test on MALME-3M melanoma it was -90.7% (active); in the test on RXF 393 renal, -88.5% (active); with UACC-257 melanoma it was -87.6% (active); with HT29 colon, -81.3% (active). The growth in the test with U251 CNS is -83.7% (active); in the test on SK-MEL-2 melanoma, -75.7% (active); in the test on SN12C renal, -81.4% (active); in the test on UO-31 renal, -88.8% (active); in the test on CAKI-1 renal it was -97% (active); in the test with A498 renal it was -58.2% (active). The growth with HL-60(TB) leukemia was -66.6% (active); in the test on OVCAR-8 ovarian it was -71.1% (active); with OVCAR-4 ovarian, -47.4% (active); in the test on SK-OV-3 ovarian, -88.7% (active); in the test on HS 578T breast, -61.7% (active); in the test with T-47D breast, -68.3% (active). The growth is -88.3% (active) in the test with BT-549 breast and -89.3% (active) in the test with MDA-MB-435 melanoma.

On to `CCN1CC2(CN(CC)C1=S)C(=O)NC(=O)NC2=O`, for which the growth with A549/ATCC NSCLC is 99.9%; in the test with COLO 205 colon it was 115%; in the test with MALME-3M melanoma, 103%; in the test on RXF 393 renal it was 116%; with UACC-257 melanoma, 94.7%; in the test with HT29 colon it was 90.3%. Moreover, the growth in the test with U251 CNS is 97.7%; in the test with SK-MEL-2 melanoma, 99%; in the test on SN12C renal it was 107%; in the test with UO-31 renal, 99.4%; in the test with CAKI-1 renal, 85.4%; in the test on A498 renal it was 112%. The growth in the test with HL-60(TB) leukemia was 83.3%; in the test on OVCAR-8 ovarian, 101%; in the test on OVCAR-4 ovarian, 93.3%; in the test on SK-OV-3 ovarian it was 97.4%; with HS 578T breast, 104%; in the test on T-47D breast it was 90.4%. Besides, the growth with BT-549 breast is 91.4%; in the test with MDA-MB-435 melanoma it was 103%.
